Test results: ChEMBL document CHEMBL4888484, “Replenishing the malaria drug discovery pipeline: Screening and hit evaluation of the MMV Hit Generation Library 1 (HGL1) against asexual blood stage Plasmodium falciparum ,using a nano luciferase reporter read-out” (2022)
About 410 (8.5%) of roughly 4,800 compounds showed an effect of 50% or more. This is one part of a sample in which strong results are shown more often than they occur.

tested on: Plasmodium falciparum; assay: Confirmatory screen in NF54 pLDH assay, in single point, at 2uM, 72h; format: functional, Erythrocyte; details: timepoint 72 hour

| Structure (SMILES) | % Inhibition |
| --- | --- |
| COC(=O)C1=C(C(=O)OC)SC(=C2C(=S)C(C)(C)N(C(=O)COc3ccc4ccccc4c3)c3ccccc32)S1 | 7% |
| CCCN1CCC(NCc2ccc(-c3cccc(Cl)c3Cl)o2)CC1 | 98% |
| Cc1n[nH]c(C)c1NC(=O)CN1CC(C)OC(C)C1 (stereo not given) | -7% |
| C[C@@]12CO[C@@H](COc3ccccc3)O[C@@H]1CC[C@]1(C)C2CC[C@@H](O)[C@H]1CC(=O)N1CCC[C@H]1CO (stereo not given in full) | 6% |
| Cc1ccc(CN2C(=O)NC3(CCCCC3C)C2=O)c(OCC2CCOC2)c1 (stereo not given) | 6% |
| CC(C)(C)NC(=O)CNc1nnc(C2CC2)s1 | 12% |
| CCOc1cc(-c2cc(-c3ccccc3O)nc3ccc4ccccc4c23)cc(Br)c1O | 92% |
| CN(C(=O)c1n[nH]c2c1CCC2)[C@H]1CCCc2c1cnn2C | -4% |
| CCOc1cc(CNCCN2CCOCC2)cc(Cl)c1OCc1ccccc1 | 9% |
| CN1c2ccccc2C(=O)N[C@@H]1c1ccccc1OCc1ccccc1 | -4% |
| O=C1Nc2ccc(Br)cc2C1=O | 13% |
| Cc1cccc(Nc2nc(-c3cnc(N4CCN(C)CC4)nc3C)cc(=O)[nH]2)c1 | 4% |
| NS(=O)(=O)c1ccc(-c2noc(C3(c4cccc(F)c4)CCC3)n2)cc1 | -9% |
| Cn1cc(-c2ccc(Cl)cc2)c2ncn(CC(=O)Nc3cccc(Cl)c3)c(=O)c21 | -1% |
| CCOc1cc(C(c2c(C)n(C)n(-c3ccccc3)c2=O)c2c(C)n(C)n(-c3ccccc3)c2=O)ccc1OCc1ccccc1 | 38% |
| O=C1[C@H](c2cccnc2)N(CCCc2ccccc2)C(=O)CN1c1ccccc1 | -15% |
| Cc1ccc(-c2csc(NC(=O)c3cccc(C(=O)Nc4nc(-c5ccc(C)cc5C)cs4)n3)n2)c(C)c1 | -7% |
| O=C(NCCCc1ccccc1)[C@H]1CCCN(c2nc3ccccc3[nH]2)C1 | -4% |
| Nc1ncncc1C(=O)NCCc1c[nH]c2ccc(F)cc12 | 6% |
| CS(=O)(=O)N1CCC(C(=O)Nc2c(C(N)=O)sc3nc(C(F)F)cc(C4CC4)c23)CC1 | 5% |
| COc1ccccc1OCC(=O)Nc1ccccc1-n1cnnc1C | 12% |
| O=C1CCc2cc(N[C@@H](C(=O)N3CCCC3)c3ccccc3)ccc2N1 | 5% |
| Cc1ccc(CN(C)C2CCCCC2)o1 | -12% |
| CC(=O)C1(C(C)=O)[C@H](c2ccc(F)cc2)C1(C#N)C#N | -24% |
| CCCc1noc([C@H]2CC(=O)N(c3ccccc3C)C2)n1 | 8% |
| O=C(O)c1cc(-c2ccc3c(c2)OCCO3)nc2c(Br)cc(Br)cc12 | 3% |
| O=C(c1cn[nH]c1-c1ccccc1)N1CCCCCC1 | 1% |

| Structure (SMILES) | % Inhibition |
| --- | --- |
| N#Cc1cc(S(=O)(=O)NCCN(C2CC2)S(=O)(=O)c2ccc(Cl)c(C#N)c2)ccc1Cl | 86% |
| COc1ccc(-c2nccn3cc(C(=O)NCCN(C)C4CCCCC4)nc23)cc1 | 5% |
| N#Cc1ccc(O)c(NC(=O)c2snc(O)c2Cl)c1 | -3% |
| O=S(=O)(c1cccc(F)c1)c1cnc2c(F)cccc2c1-c1cccc(F)c1 | -3% |
| CC(C)(C)OC(=O)N1CCC(c2c(C(=O)Nc3ccc(Cl)cc3Cl)cnn2-c2cccc(F)c2)CC1 | -3% |
| O=C(NCc1ccc2c(c1)OCO2)C(F)(F)C(F)(F)C(F)(F)C(F)(F)C(=O)NCc1ccc2c(c1)OCO2 | -19% |
| Cc1ccc(-c2ccnn2C)cc1NC(=O)[C@H]1CCCOC1 | 13% |
| COc1cccc(-c2nc3n(c2C(=O)Nc2ccccc2C#N)CCS3(=O)=O)c1 | 9% |
| Cc1cnc([C@H](C)NC(=O)c2conc2C(C)(C)N)s1 | 9% |
| Cc1cc(C)n(-c2nnc(-c3ccccc3)c(-c3ccccc3)n2)n1 | 10% |
| CC(CC1OCC(C[N+]2(Cc3ccccc3)CCCCC2)O1)CC(C)(C)C (stereo not given) | 56% |
| CN1CCC[C@H](c2nnc3sc(-c4ccc(OCc5ccccc5)cc4)nn23)C1 | 8% |
| Cc1ccccc1C(=O)NCc1nn(C2CCCC2)c2c1COCC2 | 6% |
| CCc1nnc2ccc(S(=O)(=O)N(CC#N)c3ccccc3)cn12 | -16% |
| COc1cccc(NC(=O)Cn2c(C)ccc(NS(=O)(=O)c3ccc(C)cc3)c2=O)c1 | 59% |
| Cc1ccn(-c2ccc(C(=O)NC3CCCC3)cn2)n1 | -9% |
| CC1C(Cc2ccccc2)CCN1C(=O)c1cnc(C(F)(F)F)nc1 (stereo not given) | 14% |
| Cc1ccc[n+](Cc2ccc3ccccc3n2)c1 | 53% |
| COc1ccc(S(=O)(=O)N(c2onc(C)c2Cl)S(=O)(=O)c2ccc(OC)c(OC)c2)cc1OC | 4% |
| CC(=O)NC1CN(C(=O)Nc2ccc(C(C)C)c(F)c2)C1 | -11% |
| COC(=O)C1(NC(=O)c2scnc2C)CCCCC1 | -5% |
| C[C@@H](C(=O)Nc1cccc2ccccc12)N1CCCCC1 | 7% |
| Oc1nc(-c2cccc(C(F)(F)F)c2)sc1-c1ccccc1 | 2% |
| COc1ccc(NC(=O)c2cc3c(C)nn(-c4ccccc4)c3s2)cn1 | 9% |
| Cc1cc(C)cc(-c2cc3nc(C)cc(N4CCC(C(=O)Nc5ccc(C)c(Cl)c5)CC4)n3n2)c1 | -12% |
| C[C@H]1CN(Cc2ccccc2)CC2(CCN(C(=O)N(C)C)CC2)O1 | 10% |
| CC(C)(C)CC(=O)Nc1ccccc1C(N)=O | 13% |

| Structure (SMILES) | % Inhibition |
| --- | --- |
| Cn1c(=O)c2sc(N3CCCC3)nc2n(CC(=O)NC2CCCC2)c1=O | 4% |
| COCc1cnc(NC(=O)NC2(c3ncccn3)CCOCC2)s1 | 10% |
| COc1ccc2cc3n(c2c1)C[C@@](C)(C(=O)NC1CCCC1)N(Cc1ccc(F)cc1)C3=O | 13% |
| O=C(Cc1ccccc1)Nc1c2c(nc3c1CCC3)CCCC2 | 8% |
| CNC(=O)c1cc(Br)cnc1NC | 10% |
| COc1ccc(-n2ncc3c(N)c4c(nc32)CCCC4=O)cc1 | 11% |
| CCN1CCN(C2CCN(c3ncc(F)c(OC)n3)CC2)CC1 | 50% |
| O=C(Nc1ccc2c(c1)c1cc(Br)ccc1n2Cc1ccccc1)c1ccccc1 | 6% |
| O=c1[nH]c(=O)n(S(=O)(=O)c2ccccc2)cc1F | 87% |
| c1coc([C@H](CNC2CCCC2)N2CCCC2)c1 | -12% |
| COc1ccc(NC(=O)N2C[C@@H]3C[C@H](NS(=O)(=O)c4ccccc4)[C@H]2C3)c(C)c1 | 3% |
| CCC(CC)C(=O)Nc1cccc(Cl)c1C | 4% |
| O=C(NC1CCCC1)c1cnn2c3c(cnc12)CCCCCC3 | 11% |
| Cc1cc(CN(C)Cc2nccn2C)ccc1N1CCCCC1 | 1% |
| CCc1ccc(-n2c(=O)[nH]c3nc(N4CCN(c5ccccc5F)CC4)ncc3c2=O)cc1 | -25% |
| O=S(=O)(Nc1cccc2cccnc12)c1cccs1 | 64% |
| CCCCCn1c(NCc2cc(Cl)ccc2O)nc2ccccc21 | 21% |
| COc1ccc(C(=O)CN2C=CCC=C2c2nc(-c3ccc(Cl)cc3)cs2)cc1 | 73% |
| COc1ccc(Cl)cc1C(=O)Nc1cc(C2CC2)nn1-c1nc(C)cc(=O)[nH]1 | 72% |
| CCC1(CC)CCC(NC(=O)[C@@H]2CCCCC(=O)N2)CC1 | -14% |
| O=C(Nc1cccc(OCCn2cncn2)c1)[C@@H]1CCCc2ccccc21 | -19% |
| CN(C)c1ccc(-c2nc(C(F)(F)F)cc(C(F)(F)C(F)(F)F)n2)cc1 | 5% |
| Cc1ccc(NC(=O)Cn2c(C)cc(=O)c3sccc32)cc1Cl | -2% |
| Cc1cc(C)c(S(=O)(=O)Cc2ccccc2)c(O)n1 | 12% |
| Nc1c(-c2ccccc2)nsc1C(=O)NCC1CC1 | 9% |
| Oc1ccc(-c2nnc(-c3ccc(O)cc3)nn2)cc1 | 22% |
| Cc1c(N2CCC(C(=O)NC[C@H]3CCCO3)CC2)c(=O)n(CC(C)C)c(=O)n1-c1ccccc1 | 4% |

| Structure (SMILES) | % Inhibition |
| --- | --- |
| CCCCCNC(=O)NCc1ncoc1C | 4% |
| CCN1c2cc(C(=O)NCc3ccccc3)ccc2C(=O)N2CCCC[C@H]21 | 7% |
| CCCc1cc(-c2nc(-c3ccc(-n4nc(C)cc4N)cc3)no2)n(C)n1 | 88% |
| COc1ccc2ncc(=O)n(CCOc3ccccc3)c2c1 | 9% |
| CCN1C(=O)[C@]2(NC3(CCCCC3)C(=O)N2CC)c2ccccc21 | -11% |
| COc1cc(CNCCN2CCOCC2)ccc1OCc1cccc(C)c1 | 7% |
| Cc1nscc1C(=O)Nc1cccc(OCCN2CCCC2)c1 | -15% |
| Oc1cc(-c2ccc(F)cc2)nn1-c1nc2ccccc2[nH]1 | -11% |
| Oc1nccc(C(F)(F)C(F)(F)F)n1 | -3% |
| C[C@H](NC(=O)CC1(C)CCCCC1)c1cnn(C)c1 | -5% |
| CCC(C#N)(CC)c1nc(-c2cc(N)nc3ccccc23)no1 | 8% |
| Cc1cc([C@H](Nc2ccccn2)c2cccnc2)c(NC(=O)c2ccccc2)s1 | 4% |
| O=S(=O)(c1ccc(F)c(Cl)c1)N1CC[C@H](Oc2ccncc2Cl)C1 | 89% |
| CCN1CCN(c2nc(O)c3c(n2)NC(=O)C[C@H]3c2cccc(F)c2)CC1 | -7% |
| CCCc1nnc(N(Cn2nnc3ccccc32)C(=O)CN2CCOCC2)s1 | 2% |
| Cc1ccc(N2C(=O)c3ccccc3[C@H]2Nc2nc(C)cs2)nc1 | -16% |
| Fc1ccc(-c2cc3c(N4CCCCC4)nccn3n2)cc1 | 12% |
| Cc1ccc(N2C(=O)CN(CC(C)C)[C@H]3CS(=O)(=O)C[C@H]32)cc1 | 14% |
| CC(C)(C)OC(=O)NS(=O)(=O)NCc1ccccc1 | 4% |
| O=c1[nH]c(=O)n(Cc2cc(Cl)cc3c2OCOC3)cc1Cl | 12% |
| COc1ccc2c(c1)CCN2S(=O)(=O)c1ccc2c(c1)OCCO2 | -4% |
| Clc1cc(CNCCc2ccccc2)ccc1OCc1ccccc1 | 3% |
| CCOC(=O)C1CCN(C(=O)c2nc(-c3ccc(N4CCCC4)nc3)no2)CC1 | 12% |
| O=S(=O)(c1ccc2ccccc2c1F)N1CC(CO)C1 | -13% |
